Screening results from PubChem.
HT1080NT lethal – kills 2HG-producing HT-1080-NT fibrosarcoma cells; HT-1080-NT fibrosarcoma viability, CellTiter-Glo ATP luminescence, 48 h; 360,000 compounds, 1.6% hits; AID 686970; Potency, µM (series often up to 46.1 µM), usual class: cytotoxic;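 further: NT is the 2HG producing partner of a matched IDH1 knockdown line; nearly all actives have a fitted effect of over 55% in size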
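Compounds were tested in concentration-response format on HT-1080-NT cells for 48 hours at 37 degrees C. Cell viability came from CellTiter-Glo luminescence; curves were classified by r2, response magnitude and activity.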
MCF10A rereplic – induces DNA re-replication in MCF 10a normal breast cells. MCF 10A DNA re-replication, Hoechst nuclear intensity, 48 h. Potency, µM (doses to about 46.1 µM), actives largely listed as activators. 350,000 compounds, 2.9% hits. AID 624296; further: nearly all actives have a fitted effect of over 50% in size
KB-3-1 tox – kills parental KB-3-1 adenocarcinoma cells | KB-3-1 viability, CellTiter-Glo ATP luminescence, 72 h | Potency, µM (top dose mostly 46.1 µM), most hits filed as cytotoxic | 400,000 compounds, 1.4% hits; further: nearly all actives have a fitted effect of over 60% in size
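KB-3-1 parental drug-naive adenocarcinoma cells in DMEM/10% FBS, incubated 72 h at 37 C with pin-transferred compounds across a concentration series. Viability by CellTiter-Glo luminescence; concentration-response curves fitted after normalization.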
KB-V1 MDR tox – KB-V1 MDR subline cytotoxicity; KB-V1 MDR cells viability, CellTiter-Glo, 72 h; Potency, µM (top dose mostly 46.1 µM), hits mostly cytotoxic; 400,000 compounds, 3.4% hits; further: nearly all actives have a fitted effect of over 60% in size
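Readout: CellTiter-Glo luminescence, 10 min after addition. Cells: KB-V1 MDR subline, 72 h at 37 degrees C with compound. Analysis: corrected, normalized data fitted to concentration-effect curves.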
SW480 rerep – DNA re-replication induction in SW480 cells. Potency, µM (highest dose often 46.1 µM), actives largely listed as activators. SW480 DNA re-replication, Hoechst DNA content imaging, 48 h. 340,000 compounds, 1.8% hits. AID 624297; further: nearly all actives have a fitted effect of over 55% in size
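Image-based read-out: total Hoechst fluorescence of nuclei (405 nm excitation, 500-530 nm emission), with hits raising the fraction of high-intensity nuclei. SW480 colon cells incubated 48 hr with compounds at 37 C.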
HT1080 IDH1KD tx – kills HT-1080 cells with IDH1 knockdown; Potency, µM (doses to about 46.1 µM), hits mostly cytotoxic; 360,000 compounds, 2% hits; HT-1080 IDH1 knockdown viability, ATP luminescence, 48 h; AID 686971
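Cytotoxicity counter-line: IDH1KD HT-1080, 48 h, CellTiter-Glo. Curves classed by r2, magnitude and activity.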
A number is an active result; 0 = inactive; ? = inconclusive; - = not tested or not shown; [ ] = remark or other dose. In the library only some 8% were active in any assay of this set; here they are far more common. The call rests on the fitted dose curve; in most records, active means well fitted curve in the direction sought with a large enough effect; inconclusive means small, poorly fitted or top-dose-only effect, or another doubt; inactive means no such curve, though single readings can be large; an effect the other way counts as inactive or inconclusive.

SMILES | HT1080NT lethal | MCF10A rereplic | KB-3-1 tox | KB-V1 MDR tox | SW480 rerep | HT1080 IDH1KD tx
CC(C)(C)c1ccc(C(=O)C[n+]2ccc(Cl)c3ccc(Cl)cc32)cc1 | - | - | 0.26µM | ? | - | -
COc1ccc(NC(=O)/C(Cl)=C(/Cl)S(=O)Cc2ccccc2)cn1 (centres undefined) | 5.8µM | ? | 5.8µM | 8.2µM | ? | 1.5µM
CC(C)(C)c1cc(NCCCn2ccnc2)n2ncc(-c3ccc(Cl)cc3)c2n1 | 10µM | ? | 0 | ? | ? | 10µM
COc1ccc(CNC(=O)C(=O)NCC(c2cccs2)S(=O)(=O)c2cccs2)cc1 (centres undefined) | - | - | 0 | 0 | - | -
Cc1cccc(-c2nn(-c3ccccc3)cc2C(=O)N2CCN(C3CCS(=O)(=O)C3)CC2)c1 (centres undefined) | 0 | 0 | 0 | 16µM | 0 | 0
C=CCn1c(SCc2ccc(Cl)cc2)nc2cc(C(=O)N3CCC(C(N)=O)CC3)ccc2c1=O | 0 | 0 | ? | 26µM | 0 | 0
COc1ccccc1-c1c(C)c(C)nc(N)c1C#N | 0 | 0 | 0 | 0 | 0 | 0
C=CCc1ccc(OCC(O)CN2CCN(Cc3ccc(Cl)cc3)CC2)c(OC)c1 (centres undefined) | 21µM | ? | 23µM | ? | ? | 21µM
CCOC(=O)C1=C(C)Nc2ncnn2C1c1cccs1 (centres undefined) | 0 | 0 | 0 | 0 | 0 | 0
CCc1c(C)sc(NC(=O)c2cc3nc(-c4ccc(OC)cc4)cc(C(F)(F)F)n3n2)c1C(=O)OC | - | - | 0 | 0 | - | -
COC(=O)[C@]12CCCCC=C1N(CCc1ccc(OC)c(OC)c1)C(=O)[C@H](CC(=O)NCC13CC4CC(CC(C4)C1)C3)C2 | ? | - | ? | 18µM | - | ?
COc1ccccc1CCn1cnc(Cc2cccc(F)c2)c1C(C)C | ? | - | ? | 18.4µM | - | ?
O=C(Nc1ccccc1)N(Cc1cccs1)c1ccc(F)cc1 | - | - | 0 | 0 | - | -
COc1ccc(OC)c2sc(NC(=O)CCSc3ccccc3)nc12 | 0 | 0 | 0 | 0 | 0 | 0
Cc1ccccc1N(CC(=O)Nc1ccccc1C(=O)NCc1ccco1)S(=O)(=O)c1ccccc1 | ? | ? | 23µM | 0 | ? | 21µM
N#Cc1cnn2c(-c3cccc(C(F)(F)F)c3)ccnc12 | 0 | 0 | 0 | 0 | 0 | 0
C/C(=N/NC(=O)c1ccc(C)nc1)c1ccc2c(c1)CCCC2 | 16µM | ? | ? | 10µM | ? | 23µM
CNc1nc(N/N=C/c2cc3c(cc2[N+](=O)[O-])OCO3)nc(Nc2ccccc2)n1 | ? | ? | 0 | 16µM | 0 | ?
Cc1ccc(C)c(OCC(O)CN2CCc3ccccc3C2)c1C (centres undefined) | ? | 0 | 0 | 0 | ? | 9.2µM
CCC(=O)N1CCN(c2cc(N3CCCC3)c(F)cc2[N+](=O)[O-])CC1 | 0 | 0 | 0 | ? | ? | ?
COc1ccc(NC(=O)CCN2CCN(CCO)CC2)c(OC)c1 | - | - | 0 | 0 | - | -
CCCn1c(NCc2ccco2)nc2ccccc21 | 0 | 0 | 0 | 21µM | 0 | 0
Cc1ccc(C)c(S(=O)(=O)N2CCCCC2CCNC(=O)C(=O)NCc2ccncc2)c1 (centres undefined) | 0 | 0 | ? | 2.3µM | 0 | 0
Clc1cccc(Cl)c1C1Nc2cccc3cccc(c23)N1 | ? | 18.4µM | ? | 0 | ? | ?
COc1ccc(C(=O)Nc2cc3c(cc2Cl)OCCCO3)cc1 | 0 | 0 | 0 | 0 | 0 | 0
SMILES | HT1080NT lethal | MCF10A rereplic | KB-3-1 tox | KB-V1 MDR tox | SW480 rerep | HT1080 IDH1KD tx
CC1(C(=O)NCc2cccs2)Cc2c(-c3cccc(C(F)(F)F)c3)ccnc2O1 (centres undefined) | 5.8µM | - | ? | 21µM | - | 4.6µM
Cc1ccnc2ccc3ccccc3c12 | - | - | 8.2µM | 0 | - | -
Cc1ccc(P(C)(=O)c2ccc(C)cc2)cc1 | 0 | 0 | 0 | 0 | 0 | 0
COC(=O)c1c(NC(=O)CC2SC(N)=NC2=O)sc2c1CCC(C(C)(C)C)C2 (centres undefined) | ? | 23µM | 0 | 0 | 0 | ?
CCCCCCC[n+]1ccc(/C=C/c2c(C)[nH]c3ccccc23)c2ccccc21 | - | - | 8.2µM | ? | - | -
CCOc1ccc(-c2ccc(SC)nn2)cc1 | 16µM | 0 | ? | 12µM | 0 | 23µM
CNC(=O)c1cnc2sc(N3CCC(C)CC3)nn2c1=O | - | - | 0 | 0 | - | -
Fc1ccc(Cn2cccc2C2=NC(c3ccccc3)CO2)cc1 (centres undefined) | 0 | 0 | 0 | 0 | 0 | 0
Cc1ccc2c(c1)ncc[n+]2CC(=O)c1ccc(F)cc1 | - | - | 0 | 0 | - | -
COc1ccc(NC(=O)C2CC(c3cc(OC)c(OC)c(OC)c3)=NO2)cc1OC (centres undefined) | 0 | 0 | 0 | 13µM | 0 | 0
c1ccc(-c2cn3c(n2)-c2ccccc2C3)cc1 | ? | 0 | ? | 10µM | 0 | ?
CCOc1ccc(CCNC(=O)Cn2ncc3c([nH]c4ccccc43)c2=O)cc1OCC | - | - | 0 | 0 | - | -
Cc1cc(C)c(S(=O)(=O)Nc2cc(SCC(=O)O)c(O)c3ccccc23)cc1C | 0 | ? | ? | ? | ? | 21µM
N#Cc1nc(-c2ccc(OCc3ccccc3)cc2)oc1NCc1ccco1 | 0 | ? | 0 | 0 | 0 | 0
CCCCOc1ccc(C2c3c(oc4ccccc4c3=O)C(=O)N2c2nc(C)c(C(=O)OCC)s2)cc1OC (centres undefined) | - | - | ? | 0 | - | -
CNC(=S)N(CCc1ccc(S(N)(=O)=O)cc1)C1CC(=O)N(c2ccccc2F)C1=O (centres undefined) | 0 | 0[9.22 µM] | ? | 0 | 5.8µM | 0
COc1ccccc1C(=O)NCC(=O)N1CCN(C/C=C/c2ccccc2)CC1 | 0 | 0 | 0 | 8.2µM | 0 | 0
CC(=O)N1CCCC1c1nc2ccccc2n1Cc1ccccc1Cl (centres undefined) | - | - | 0 | 0 | - | -
C#CCOCCOCCOCCNc1nc(N2CCN(C(=O)CCCCCCCCCCNC(=O)[C@H](CCCCN)n3cc(C)nn3)CC2)nc(N2CCN(C(=O)CCCCCCCCCCNC(=O)[C@H](CCCN=C(N)N)n3cc(C[C@@H](C)CC)nn3)CC2)n1 | ? | ? | ? | ? | 0[9.22 µM] | ?
CN(C)S(=O)(=O)N1CCN(S(=O)(=O)c2ccc(F)cc2)CC1 | 0 | 0 | 0 | 0 | 0 | 0
CC1=C(C(=O)Nc2ccccc2)C(c2ccc(C(=O)O)cc2)n2nc(SCC(=O)c3ccc(C)cc3)nc2N1 (centres undefined) | - | - | 0 | 0 | - | -
Cc1ccccc1OCCNc1cc(N2CCCCC2)ccc1[N+](=O)[O-] | 0 | 0 | 0 | ? | 0 | 0
COc1ccc(CNC(=O)c2ccc(S(=O)(=O)N3CC(C)CC(C)C3)cc2)cc1OC (centres undefined) | 0 | 0 | 0 | 7.3µM | 0 | 0
Fc1ccc(-n2cc(-c3ccccc3)c3c(NN4CCOCC4)ncnc32)cc1 | 0 | ? | ? | 7.31µM | 0 | 0
Cc1ccc(N(CC(=O)Nc2ccc3c(c2)OCCO3)S(C)(=O)=O)cc1 | 0 | 0 | 0 | 0 | 0 | 0
O=C(c1cnccn1)N1CCc2c([nH]c3ccccc23)C1c1cccc(Cl)c1 (centres undefined) | 0 | 0 | ? | 23.1µM | 0 | 0
